Among the data in PubChem BioAssay (NCI) are growth values, retold here.

Compounds without any hit were thinned out: in the full panel of roughly 83,000, 20% have a hit.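 Note: values are percent growth. 100 is the growth of untreated cells, values between 100 and 0 indicate rising inhibition; between -100 and 0 indicates cell death.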 Unmarked numbers belong to inactive results. Activity calls are given as the source filed them. How the source made its calls: active means growth percent below 10; inactive means the rest.

Experiment in all cases: NCI-60 one-dose screen, 48 h (100 = growth as untreated, 0 = no growth, -100 = all killed)
Assay [1] has as its system T-47D breast. The following applies: 10 µM unless noted.
Assay [2] relates to BT-549 breast. Particulars: 10 µM unless noted.
Assay [3] deals with MDA-MB-435 melanoma. The following applies: 10 µM unless noted.
The subject of assay [4] is SW-620 colon. The following applies: 10 µM unless noted.
For assay [5], the system named is MCF7 breast. The following applies: 10 µM unless noted.
Assay [6] concerns HCT-116 colon. The following applies: 10 µM unless noted.
The test system of assay [7] is HCC-2998 colon. Particulars: 10 µM.
In assay [8] the test system is KM12 colon. Particulars: 10 µM unless noted.

On to `COC(=O)[C@@H](NC(=O)[C@@H](OC)[C@@H]1Cc2cc3cc(OC4CC(OC5CC(O)C(O)C(C)O5)C(O)C(C)O4)c(C)c(O)c3c(O)c2C(=O)[C@H]1OC1CC(OC2CC(OC3CC(C)(O)C(O)C(C)O3)C(O)C(C)O2)C(O)C(C)O1)C(C)C` (some centres not stated), for which the growth was 10.2% in assay [1]; -20.7% (active) in assay [2]; 18.9% in assay [3]; 16.6% in assay [4]; 6.73% (active) in assay [5]; 4.79% (active) in assay [6]. The results for the growth in assay [7] and in assay [8] were 11.2% and 4.63% (active), respectively.
As for `N#Cc1c(-c2ccc(Cl)cc2)csc1NC(=O)Nc1cccc(C(F)(F)F)c1`, the growth in assay [1] was -5.74% (active); in assay [2] it was 26.3%; in assay [3] it was 14.1%; in assay [4], 22.7%; in assay [5], 12.8%; in assay [6], 1.8% (active). Moreover, the growth is 19.9% in assay [7] and 12.9% in assay [8].
Regarding `O=C(Nc1ccc(Nc2ncnc3sc4c(c23)CCOC4)cc1)Nc1ccc(Cl)c(C(F)(F)F)c1`, the growth was 81.8% in assay [1]; 89.1% in assay [2]; 99.1% in assay [3]; 121% in assay [4]; 90.5% in assay [5]; 77.5% in assay [6]. Moreover, the results for the growth in assay [7] and in assay [8] were 106% and 86.4%, respectively.
Take `COc1cc2nc(Nc3cccc(Cl)c3)nc(N)c2cc1OC`: the growth in assay [1] is 84.5%; in assay [2] it was 78.6%; in assay [3], 84.7%; in assay [4], 83.6%; in assay [5], 81.5%; in assay [6] it was 33.7%. The growth was -59.3% (active) in assay [7] and 61.4% in assay [8].
Turning to `CN1CCN(CCOc2cc(OC3CCOCC3)c3c(Nc4c(Cl)ccc5c4OCO5)ncnc3c2)CC1`, the growth in assay [1] is -14.3% (active); in assay [2], 89.2%; in assay [3] it was 98.3%; in assay [4], 110%; in assay [5], 62.8%; in assay [6], 35.3%. For the same compound, the growth in assay [7] was 90.7%; in assay [8], 17.1%.
For `Cc1cc(Nc2cc(N3CCN(C)CC3)nc(/C=C/c3ccccc3)n2)n[nH]1`, the growth is -24.7% (active) in assay [1]; 8.9% (active) in assay [2]; 6.58% (active) in assay [3]; 0.289% (active) in assay [4]; 0.852% (active) in assay [5]; 0.937% (active) in assay [6]. Further, the growth in assay [7] is -61.5% (active); in assay [8], -16.9% (active).
For `O=C(Nc1ccc(C(=O)Nc2ccc(C3=NCCCN3)cc2)cc1)Nc1ccc(C2=NCCCN2)cc1`, the growth in assay [1] is 45.2%; in assay [2], 76.1%; in assay [3], 103%; in assay [4], 101%; in assay [5] it was 70.8%; in assay [6], 63.9%. Further, the growth was 101% in assay [7] and 88.9% in assay [8].
For the compound `O=C(c1ccc(F)c(F)c1Nc1ccc(I)cc1F)N1CC(O)([C@@H]2CCCCN2)C1`, the growth is 11.8% in assay [1]; 47.1% in assay [2]; 21% in assay [3]; 17.5% in assay [4]; 14.1% in assay [5]; 5.24% (active) in assay [6]. The growth in assay [7] was -51.9% (active); in assay [8], 12.1%.
Regarding `CC(=O)Oc1ccccc1C(=O)N=C1[Se]CCN1C(=O)c1ccccc1OC(C)=O`, the growth was -15.2% (active) in assay [1]; -94.3% (active) in assay [2]; -57.2% (active) in assay [3]; -26.7% (active) in assay [4]; 5.48% (active) in assay [5]; -44% (active) in assay [6]. Further, the growth in assay [7] is -4.02% (active); in assay [8], -12.6% (active).
Regarding `CCN1CCN(c2nc(C)cc(N(CCNc3ccnc4cc(Cl)ccc34)Cc3ccc4c(c3)OCO4)n2)CC1`, the growth in assay [1] was -51.7% (active); in assay [2], 21.5%; in assay [3] it was -72.5% (active); in assay [4], 3.4% (active); in assay [5], 23.8%; in assay [6] it was 10.3%. In addition, the growth in assay [7] was -29.8% (active); in assay [8], 55.9%.
On to `COC(=O)[C@]12CC[C@@H](C)[C@H](C)[C@@H]1C1=CC[C@@H]3[C@@]4(C)C(C=O)=C[C@@](C)(COS(C)(=O)=O)C4=CC[C@@]3(C)[C@]1(C)CC2`, for which the growth was -10.6% (active) in assay [1]; -43.5% (active) in assay [2]; -73.8% (active) in assay [3]; -85.2% (active) in assay [4]; -16.8% (active) in assay [5]; -81.2% (active) in assay [6]. The growth is -83.5% (active) in assay [7] and -73% (active) in assay [8].
For the compound `NN1C(=O)CSC1=S`, the growth in assay [1] was 104%; in assay [2], 93.5%; in assay [3], 100%; in assay [4] it was 111%; in assay [5] it was 94.8%; in assay [6], 96.8%. For the same compound, the growth in assay [7] is 110%; in assay [8], 106%.
For `COc1cc2nccc(Oc3ccc(NC(=O)Nc4cc(C)on4)c(Cl)c3)c2cc1OC`, the growth in assay [1] is -1.14% (active); in assay [2], 19.6%; in assay [3], 14.8%; in assay [4], 10.7%; in assay [5], 22.8%; in assay [6] it was -4.79% (active). Also, the growth in assay [7] is 56.6%; in assay [8] it was 11.4%.
In the case of `Cc1ccc(NC(=O)NC(=O)CSc2nc3ccccc3nc2C)cc1`, the growth in assay [1] was 40.9%; in assay [2], 59.9%; in assay [3], 74.1%; in assay [4], 78.3%; in assay [5], 52.4%; in assay [6], 17.1%. For the same compound, the growth in assay [7] is 72.1%; in assay [8] it was 76.5%.
Turning to `CC1(COc2ccc3c(c2)ncn3-c2ccc3cccc(N4CCC(N)CC4)c3n2)COC1`, the growth in assay [1] was 81.7%; in assay [2], 43.1%; in assay [3] it was 65.5%; in assay [4], 1.95% (active); in assay [5], -10.1% (active); in assay [6], -45.6% (active). The growth in assay [7] was 31.2%; in assay [8], 6.35% (active).
In the case of `CC1(/C=N/NC(N)=S)NC(=O)NC1=O` (configuration not stated), the growth in assay [1] was 79.5%; in assay [2], 105%; in assay [3], 107%; in assay [4] it was 106%; in assay [5], 94.8%; in assay [6] it was 98.4%. Also, the growth in assay [7] is 118%; in assay [8], 104%.
With `C=CC(=O)Nc1cc2c(Nc3ccc(F)c(Cl)c3)ncnc2cc1C#CC(C)(C)N1CCN(C)CC1`, the growth in assay [1] is -81.5% (active); in assay [2] it was -94% (active); in assay [3], -98.1% (active); in assay [4] it was -78% (active); in assay [5] it was -65.2% (active); in assay [6], -92.6% (active). The growth in assay [7] is -81.5% (active); in assay [8], -90.2% (active).
In the case of `COc1ccc(S(=O)(=O)N(C(C)=O)c2ccccc2/C=C/c2cc[n+]([O-])cc2)cc1`, the growth in assay [1] was 27.2%; in assay [2] it was 16.2%; in assay [3], -50.8% (active); in assay [4], 23.6%; in assay [5], 15.2%; in assay [6] it was 5.12% (active). Also, the growth was 8.66% (active) in assay [7] and 14% in assay [8].
`CCN(CCO)CCCOc1ccc2c(Nc3cc(CC(=O)Nc4cccc(F)c4)[nH]n3)ncnc2c1`: the growth in assay [1] was 19.6%; in assay [2], 54.7%; in assay [3], 11.1%; in assay [4], 15.6%; in assay [5] it was 6.03% (active); in assay [6], 11.1%. The growth is 4.66% (active) in assay [7] and 15.9% in assay [8].
For `NC(=O)N1N=C(c2ccc(Cl)cc2)CC1c1cn(-c2ccccc2)nc1-c1ccc(Cl)cc1` (configuration not stated), the growth in assay [1] is 45.6%; in assay [2], 98.9%; in assay [3] it was 75.2%; in assay [4] it was 84.8%; in assay [5] it was 63.7%; in assay [6], 31.9%. The growth is 78.6% in assay [7] and 62.7% in assay [8].
`CC(=O)CC1CCCC1c1ccc2ccccc2c1` (configuration not stated): the growth in assay [1] was 90%; in assay [2], 109%; in assay [3] it was 111%; in assay [4], 106%; in assay [5] it was 95.9%; in assay [6], 104%. Besides, the growth was 86.8% in assay [7] and 106% in assay [8].
Take `C=CCCCOC1[C@H](OCc2ccccc2)C(OCc2ccccc2)C(OC)O[C@@H]1CNC(=O)c1cccc(I)c1` (some centres not stated): the growth in assay [1] was 33.4%; in assay [2], 57.5%; in assay [3] it was 44.7%; in assay [4], 32.6%; in assay [5], 20.4%; in assay [6], 19.8%. The growth in assay [7] is 86.7%; in assay [8], 38.5%.
As to `C=C1C[C@H](O)[C@H](Br)C(C)(C)[C@@]12CCC(C)=C(Cl)C2`, the growth is 28.7% in assay [1]; 26.4% in assay [2]; 9.73% (active) in assay [3]; 29.8% in assay [4]; 16.3% in assay [5]; 9.9% (active) in assay [6]. Further, the growth in assay [7] is 42.3%; in assay [8], 13.7%.
For `COC(=O)CNC(=O)[C@@H](OC)[C@@H]1Cc2cc3cc(OC4CC(OC5CC(O)C(O)C(C)O5)C(O)C(C)O4)c(C)c(O)c3c(O)c2C(=O)[C@H]1OC1CC(OC2CC(OC3CC(C)(O)C(O)C(C)O3)C(O)C(C)O2)C(O)C(C)O1` (some centres not stated), the growth in assay [1] is 11.3%; in assay [2], -44.3% (active); in assay [3], -39.2% (active); in assay [4] it was 12.7%; in assay [5], 7.64% (active); in assay [6], 3.52% (active). For the same compound, the growth is -42.3% (active) in assay [7] and 6.86% (active) in assay [8].
Regarding `Nc1cc2c(cc1Br)-c1c(C(=O)O)cccc1C2O` (configuration not stated), the growth in assay [1] was 105%; in assay [2], 114%; in assay [3], 105%; in assay [4], 110%; in assay [5], 95.4%; in assay [6] it was 96.4%. Further, the values for the growth in assay [7] and in assay [8] were 112% and 99.3%, respectively.
As to `Clc1ccc(Nc2nccc(Nc3ccc4[nH]ncc4c3)n2)cc1`, the growth in assay [1] was 30.1%; in assay [2], 53%; in assay [3] it was 55.8%; in assay [4], 33%; in assay [5] it was 25%; in assay [6], 39.4%. The results for the growth in assay [7] and in assay [8] were 94.3% and 9.06% (active), respectively.
In the case of `Cc1ccsc1C(NC(=O)c1ccccc1)c1cc(Cl)c2cccnc2c1O` (configuration not stated), the growth is 24.1% in assay [1]; 35.4% in assay [2]; 30.5% in assay [3]; 18.8% in assay [4]; 21.8% in assay [5]; 13.7% in assay [6]. In addition, the growth was 45% in assay [7] and 22% in assay [8].
With `CC(C)C1CCC(C)C(C2(C#N)C(N)=NC(N)=C2C#N)C1=O` (configuration not stated), the growth is 83.6% in assay [1]; 98.8% in assay [2]; 101% in assay [3]; 102% in assay [4]; 92.6% in assay [5]; 99.2% in assay [6]. For the same compound, the growth in assay [7] was 95.8%; in assay [8], 92.9%.
Consider `CC(=O)Nc1cccc(-n2c(=O)n(C3CC3)c(=O)c3c(Nc4ccc(I)cc4F)n(C)c(=O)c(C)c32)c1`, for which the growth in assay [1] is 51.3%; in assay [2], 60.7%; in assay [3] it was 27.7%; in assay [4], 19%; in assay [5], 80.8%; in assay [6] it was 10.6%. Moreover, the growth in assay [7] was -26.9% (active); in assay [8], 23%.
